Laboratory results: the supplement of paper PMC11732987, “Enantioselective OTUD7B fragment discovery through chemoproteomics screening and high-throughput optimisation” (Communications Chemistry, 2025)

Legend:
Assay in all cases: log2 ratio of Biotin-Ahx-Ub-VS probe labelling (fragment/DMSO); higher = less target engagement (more negative = stronger competition), active = hit call of the paper (q ≤ 0.05, log2 ratio ≤ -1)
Conditions in all cases: compound concentration: 200 uM; treatment time: 3 h
ALG13 = molecular target: T1, ALG13 (UniProt Q9NP73)
T1 sequence (whole entry): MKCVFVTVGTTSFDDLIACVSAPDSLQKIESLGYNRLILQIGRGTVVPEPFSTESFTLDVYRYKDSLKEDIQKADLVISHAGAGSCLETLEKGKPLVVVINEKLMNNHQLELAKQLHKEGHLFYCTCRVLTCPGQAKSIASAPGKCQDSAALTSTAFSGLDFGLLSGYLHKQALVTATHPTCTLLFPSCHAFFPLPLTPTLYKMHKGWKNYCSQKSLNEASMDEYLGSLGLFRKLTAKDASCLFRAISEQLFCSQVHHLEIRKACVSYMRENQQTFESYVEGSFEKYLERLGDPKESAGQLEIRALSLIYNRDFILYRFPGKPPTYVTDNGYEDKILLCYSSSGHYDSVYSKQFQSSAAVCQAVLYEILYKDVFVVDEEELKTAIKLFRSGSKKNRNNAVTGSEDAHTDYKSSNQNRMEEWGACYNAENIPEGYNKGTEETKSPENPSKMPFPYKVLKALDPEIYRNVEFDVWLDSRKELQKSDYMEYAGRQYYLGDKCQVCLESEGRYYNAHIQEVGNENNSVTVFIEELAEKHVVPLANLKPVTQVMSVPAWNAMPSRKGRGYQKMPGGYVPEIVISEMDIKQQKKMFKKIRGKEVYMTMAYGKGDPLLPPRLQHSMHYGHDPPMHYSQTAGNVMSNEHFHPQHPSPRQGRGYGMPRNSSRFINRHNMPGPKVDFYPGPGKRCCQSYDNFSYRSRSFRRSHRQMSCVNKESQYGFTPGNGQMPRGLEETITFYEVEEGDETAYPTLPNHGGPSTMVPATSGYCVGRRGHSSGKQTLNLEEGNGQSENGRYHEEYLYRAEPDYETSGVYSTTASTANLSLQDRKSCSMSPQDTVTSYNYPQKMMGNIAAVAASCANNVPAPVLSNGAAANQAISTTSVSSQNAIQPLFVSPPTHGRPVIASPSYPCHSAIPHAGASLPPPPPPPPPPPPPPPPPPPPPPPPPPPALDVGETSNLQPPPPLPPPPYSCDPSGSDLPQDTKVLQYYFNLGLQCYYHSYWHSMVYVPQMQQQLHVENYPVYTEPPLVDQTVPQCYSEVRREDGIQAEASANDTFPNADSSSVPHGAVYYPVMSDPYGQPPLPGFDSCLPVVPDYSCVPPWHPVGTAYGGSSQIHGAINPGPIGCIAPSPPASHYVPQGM
In short: (§1)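 Labelling with Biotin-Ahx-Ub-VS (0.5 µM final, 1 h) followed a 3 h triplicate treatment of HEK293T lysate (495 µg per sample, Tris/CHAPS/IGEPAL buffer with protease inhibitors) with fragment at 200 µM or vehicle. Labelled DUBs were NeutrAvidin-enriched, digested with LysC and trypsin, and run by diaPASEF LC-MS/MS. The values, average log2 fragment/vehicle ratios by unpaired t-test, come from global-median-normalised Spectronaut label-free quantities. Proteins with ≥2 unique peptides were used.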

ATXN3 = ATXN3 (UniProt P54252)
In short: as §1

BAP1 = molecular target: T2, BAP1 (UniProt Q92560)
T2 sequence (whole entry): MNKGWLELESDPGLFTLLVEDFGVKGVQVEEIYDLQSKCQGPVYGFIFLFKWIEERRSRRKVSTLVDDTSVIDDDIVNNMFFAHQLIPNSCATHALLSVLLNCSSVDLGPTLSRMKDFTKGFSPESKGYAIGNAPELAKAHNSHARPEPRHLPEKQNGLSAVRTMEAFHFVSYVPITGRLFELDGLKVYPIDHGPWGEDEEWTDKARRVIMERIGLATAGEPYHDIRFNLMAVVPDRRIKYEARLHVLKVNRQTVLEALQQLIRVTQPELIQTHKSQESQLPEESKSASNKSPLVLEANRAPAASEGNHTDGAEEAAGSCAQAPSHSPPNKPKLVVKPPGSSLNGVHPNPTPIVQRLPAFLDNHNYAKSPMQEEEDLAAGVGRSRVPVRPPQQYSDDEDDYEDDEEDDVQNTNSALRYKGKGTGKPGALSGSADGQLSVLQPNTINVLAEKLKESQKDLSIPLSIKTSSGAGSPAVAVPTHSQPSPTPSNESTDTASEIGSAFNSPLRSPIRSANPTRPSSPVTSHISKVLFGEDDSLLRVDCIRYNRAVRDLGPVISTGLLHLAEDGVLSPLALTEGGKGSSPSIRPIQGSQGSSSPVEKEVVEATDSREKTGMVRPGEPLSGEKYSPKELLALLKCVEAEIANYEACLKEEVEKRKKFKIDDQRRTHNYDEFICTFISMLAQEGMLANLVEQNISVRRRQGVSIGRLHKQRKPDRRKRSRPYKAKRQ
In short: as §1

EIF3F = EIF3F (UniProt O00303)
In short: as §1

EIF3H = EIF3H (UniProt O15372)
In short: as §1

FAM105A = molecular target: T3, FAM105A (UniProt Q9NUU6)
T3 sequence (whole entry): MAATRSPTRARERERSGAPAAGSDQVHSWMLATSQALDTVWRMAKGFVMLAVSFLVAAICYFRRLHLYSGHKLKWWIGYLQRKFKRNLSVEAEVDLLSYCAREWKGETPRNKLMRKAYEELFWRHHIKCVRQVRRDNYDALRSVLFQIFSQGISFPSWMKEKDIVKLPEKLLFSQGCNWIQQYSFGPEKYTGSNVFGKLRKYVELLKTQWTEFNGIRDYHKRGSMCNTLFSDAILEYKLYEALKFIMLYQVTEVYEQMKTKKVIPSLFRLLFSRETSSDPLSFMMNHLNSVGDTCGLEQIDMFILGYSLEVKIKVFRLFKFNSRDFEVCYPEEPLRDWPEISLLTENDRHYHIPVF
In short: as §1

OTUB1 = OTUB1 (UniProt Q96FW1)
In short: as §1

OTUD4 = molecular target: T4, OTUD4 (UniProt Q01804)
T4 sequence (whole entry): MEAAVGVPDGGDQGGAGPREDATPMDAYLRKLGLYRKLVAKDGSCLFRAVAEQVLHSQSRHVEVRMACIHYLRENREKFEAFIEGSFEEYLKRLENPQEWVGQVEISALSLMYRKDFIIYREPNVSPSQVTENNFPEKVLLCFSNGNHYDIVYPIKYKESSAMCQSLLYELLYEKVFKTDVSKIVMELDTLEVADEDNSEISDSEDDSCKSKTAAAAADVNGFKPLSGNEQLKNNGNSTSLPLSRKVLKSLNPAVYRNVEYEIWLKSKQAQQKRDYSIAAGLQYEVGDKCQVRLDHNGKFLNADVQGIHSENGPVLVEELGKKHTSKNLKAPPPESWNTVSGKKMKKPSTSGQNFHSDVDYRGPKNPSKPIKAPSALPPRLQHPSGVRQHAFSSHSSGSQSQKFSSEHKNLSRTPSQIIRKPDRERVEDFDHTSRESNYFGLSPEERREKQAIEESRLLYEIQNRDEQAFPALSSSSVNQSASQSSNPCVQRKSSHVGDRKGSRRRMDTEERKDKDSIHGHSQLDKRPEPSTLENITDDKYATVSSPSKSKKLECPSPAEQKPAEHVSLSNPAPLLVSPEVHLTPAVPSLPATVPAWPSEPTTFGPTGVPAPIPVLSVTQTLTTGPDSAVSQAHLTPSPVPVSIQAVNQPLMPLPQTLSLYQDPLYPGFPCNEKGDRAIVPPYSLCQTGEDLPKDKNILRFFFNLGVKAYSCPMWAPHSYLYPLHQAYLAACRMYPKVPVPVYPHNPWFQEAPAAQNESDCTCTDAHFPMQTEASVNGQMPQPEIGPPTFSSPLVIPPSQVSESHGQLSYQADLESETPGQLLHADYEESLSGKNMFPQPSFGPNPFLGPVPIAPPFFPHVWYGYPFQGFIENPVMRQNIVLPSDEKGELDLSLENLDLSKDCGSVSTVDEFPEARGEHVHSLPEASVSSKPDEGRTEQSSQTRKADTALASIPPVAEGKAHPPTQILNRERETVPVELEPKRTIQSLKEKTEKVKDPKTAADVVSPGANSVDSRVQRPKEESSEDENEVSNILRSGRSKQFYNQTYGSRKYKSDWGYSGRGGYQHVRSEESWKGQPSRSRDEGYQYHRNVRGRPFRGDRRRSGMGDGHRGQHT
In short: as §1

OTUD5 = molecular target: T5, OTUD5 (UniProt Q96G74)
T5 sequence (whole entry): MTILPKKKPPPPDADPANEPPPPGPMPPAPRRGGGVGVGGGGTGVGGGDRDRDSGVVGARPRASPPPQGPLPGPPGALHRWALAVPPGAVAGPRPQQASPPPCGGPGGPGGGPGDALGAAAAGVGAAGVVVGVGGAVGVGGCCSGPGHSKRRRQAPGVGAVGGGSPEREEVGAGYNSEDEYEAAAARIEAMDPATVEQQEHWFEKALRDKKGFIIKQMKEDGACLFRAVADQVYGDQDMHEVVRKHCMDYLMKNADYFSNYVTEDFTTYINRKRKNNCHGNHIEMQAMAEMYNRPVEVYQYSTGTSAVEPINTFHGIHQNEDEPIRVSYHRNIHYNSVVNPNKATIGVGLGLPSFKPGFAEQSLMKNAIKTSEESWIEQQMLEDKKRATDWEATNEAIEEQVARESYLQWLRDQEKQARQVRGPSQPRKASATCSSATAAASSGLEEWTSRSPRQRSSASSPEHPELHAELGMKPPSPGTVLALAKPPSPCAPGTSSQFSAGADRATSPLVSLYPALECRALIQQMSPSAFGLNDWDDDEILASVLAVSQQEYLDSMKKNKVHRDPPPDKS
In short: as §1

Measured: log2 ratio of Biotin-Ahx-Ub-VS probe labelling

Sequence of EIF3H (O15372 whole entry): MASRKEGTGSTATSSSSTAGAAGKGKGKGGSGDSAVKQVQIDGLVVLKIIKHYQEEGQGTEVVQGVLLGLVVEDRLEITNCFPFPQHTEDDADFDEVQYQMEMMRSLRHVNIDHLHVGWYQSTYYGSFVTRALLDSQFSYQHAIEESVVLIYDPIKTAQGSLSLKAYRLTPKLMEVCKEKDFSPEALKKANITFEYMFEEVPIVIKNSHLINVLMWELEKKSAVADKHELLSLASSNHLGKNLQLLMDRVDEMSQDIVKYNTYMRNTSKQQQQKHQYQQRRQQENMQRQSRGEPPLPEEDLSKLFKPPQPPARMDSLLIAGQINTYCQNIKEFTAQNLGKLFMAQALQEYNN
Sequence of EIF3F (O00303 whole entry): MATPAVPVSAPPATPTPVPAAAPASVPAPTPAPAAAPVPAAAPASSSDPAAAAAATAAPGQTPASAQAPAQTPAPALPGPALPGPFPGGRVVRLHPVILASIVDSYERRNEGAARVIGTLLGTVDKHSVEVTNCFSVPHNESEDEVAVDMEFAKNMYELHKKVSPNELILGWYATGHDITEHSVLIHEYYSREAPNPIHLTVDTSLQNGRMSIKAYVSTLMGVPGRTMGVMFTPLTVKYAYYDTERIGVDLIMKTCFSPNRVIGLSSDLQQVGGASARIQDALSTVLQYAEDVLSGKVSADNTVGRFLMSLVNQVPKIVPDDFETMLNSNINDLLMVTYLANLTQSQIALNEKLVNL
Sequence of OTUB1 (Q96FW1 whole entry): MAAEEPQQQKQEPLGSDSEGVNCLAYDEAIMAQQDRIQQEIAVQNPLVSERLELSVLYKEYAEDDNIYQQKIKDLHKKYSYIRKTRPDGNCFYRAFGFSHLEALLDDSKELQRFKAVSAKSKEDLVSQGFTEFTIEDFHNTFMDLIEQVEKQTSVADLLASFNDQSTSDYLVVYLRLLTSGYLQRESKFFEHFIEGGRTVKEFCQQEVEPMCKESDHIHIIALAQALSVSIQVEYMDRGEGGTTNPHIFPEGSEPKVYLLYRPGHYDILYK
Sequence of ATXN3 (P54252 whole entry): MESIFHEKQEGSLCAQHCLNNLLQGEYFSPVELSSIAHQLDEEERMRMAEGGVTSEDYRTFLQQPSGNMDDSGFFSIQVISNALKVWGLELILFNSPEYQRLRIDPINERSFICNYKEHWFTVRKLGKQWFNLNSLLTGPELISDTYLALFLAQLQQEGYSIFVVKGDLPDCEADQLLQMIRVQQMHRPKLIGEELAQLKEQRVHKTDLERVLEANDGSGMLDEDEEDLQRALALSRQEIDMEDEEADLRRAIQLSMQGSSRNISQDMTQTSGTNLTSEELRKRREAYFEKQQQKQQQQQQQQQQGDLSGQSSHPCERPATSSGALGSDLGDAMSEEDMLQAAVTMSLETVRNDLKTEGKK

O=C(CCl)N1CCC2(CCC(O)CC2)CC1
inactive: ALG13 -0.532 | ATXN3 -0.833 | BAP1 -0.626 | EIF3F -0.321 | EIF3H 0.288 | FAM105A 0.217 | OTUB1 -0.0501 | OTUD4 -0.206 | OTUD5 -0.29
